Experimental data: PubChem BioAssay AID1508600 (Functional Genomics Laboratory (NCATS/FGL), 2020)
Among all 53,000 sequences or so, about 3,700 (7%) were called active. This is one part of a sample in which actives are shown more often than they occur.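 How the source made its calls: active means gene knockdowns whose robust z-score for IL-1 alpha signal is at least 2 or at most -2, so actives lie on both sides; inactive means the rest.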

Test: Components of the Cytosolic LPS Sensing Pathway: Gene Identification via Genome-wide siRNA Screen;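 further: robust z of the log signal after scaling to non-targeting control siRNA wells of the plate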
Conditions: RAW264.7 macrophages, IL-1a HTRF, actives lie on both sides, screened at 100 nM (by protocol), cells primed 5 h with Pam3CSK4 first
How it was run: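 Knockdown: 100 nM siRNA, 48h, RAW264.7. Stimulation: Pam3CSK4 5 h, then LipidA via TransIT-TKO 24 h. Output: supernatant IL-1a HTRF, negative-control-normalized, log robust z-score; viability by CellTiter-Glo.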

z-score, active:
CGAAGGCUUCCCUUUUAUCTT against Tmem150b 2.67, GCAUCUACUAUCCAAGUGATT against Alox8 2, GGGUGUGAGGGAUUUCAUCTT against Ndufa2 2.22, GGUCUGGAAUGGAGAACAGTT against Suox 2.73, GGUGAGUAUAUUCAAGUUATT against Ndor1 4.36, GGUUUGUCAACAAGUGUCATT against Dicer1 -2.17, GGCUGAGGUUCGAGUGUAUTT against Rps6ka4 3.51, GGUCCUAGGUACAAUCACUTT against Slfn10-ps -2.58, GGGUGAAUUUUGUUUUUGUTT against Kcnj14 3.05, GGUCAUUGUCAAAGUCAAGTT against Nutm1 2.4, GGAAGAUGUGAAAUUGCUUTT against Dars2 2.23, GGUAACAAGAGGUCUAGCATT against P2ry1 3.66, CGUAUUGCCUUAGUGUAUGTT against Olfr433 -2.7, GGAUGGUCACGGAAGUUCUTT against Lmf2 2.36, CGGGAUGACUACAAUCUGGTT against Ssbp3 -2.17, GCCUGAUCGAUACGUGAUCTT against Naaladl1 3.35, GAGCUGUGAAUGCCUGUGGTT against Lyz2 -2.33, GGUCAGAGCUCUGGACAAATT against Hsd3b1 4.24, GGACAACUUUGAGGAGAUGTT against Tubg2 3.23, GCAGAAAUGUCCAUCCAAATT against Sprr2k 2.36

z-score, inactive:
CCACCGGAUCGAAGACAGUTT against Tanc2 -1.28, GCCUUGGACUGCUUUGGAUTT against Dync1li1 -0.379, CCCACUAAGGAACAAAUUGTT against Tex24 0.297, CCUUGUCCCUUUACCUCAATT against Plk5 -1.39, GGAUGUAACUGAAAGAGAATT against Fam133b -1.11, GUAACUCGCUUCUUGGUGGTT against Slc22a15 0.464, GGCCUGAAGGGAAAGAUUUTT against Rbbp4 -0.721, GGUUUUAAAGGCCAUAUUGTT against Msmo1 -1.72, CCUGAGGUGUUUUACAUAUTT against Med20 0.085, GGACCAGGUUUGUUUUUUATT against Stom 1.03, GGAGUAUUACCUGGUUAAGTT against Suv39h1 -1.18, GGAGGACAACAAGUACUGCTT against Smap1 -1.08, CCCUUUCCUAUUUGUUAUGTT against Serpinb3d 0.754, GGAGCUUCCACAACUCAUATT against Esd -0.456, GGCAAUACUGGAAGGGUGUTT against Eps15 -1.03, CGAACGGAAAAAUGGAAGUTT against Mrtfb 0.784, CCAAGACUCUUUAUUCAACTT against Rasip1 0.774, GCCUUUAAUCAACCCAAGATT against Scd1 -0.728, CCAGUUUCAGAUCAGAUUATT against Zfp747 0.729, CCACCCAAAAGUAAAAAGUTT against Rpp38 -1.29, GGCUCAACGGCUUAGGGAATT against B3gat3 1.42, GGCACAAGAAAUUUGAUGATT against Gpc6 -1.91, GGAAAAAUGGGAGUUUGAATT against Ccdc83 -0.291, GGAACUAGAAGAAAUGUUATT against Mrps9 0.768, GGCGUGUUGAGACAAUCCUTT against Lkaaear1 -0.815, GGGAACUCGAACAAGAAUUTT against Six1 1.11, GGAAAAUCAAGACCUAUGGTT against Obox6 -1.37, GGGAGGAAAUUAAAUUUCATT against Hif1an -0.223, GGUCUACUUUUACGUCUCCTT against Nfatc4 -0.339, CCUUGGACUGAUAUUAGCUTT against Dtx3 0.0235, GGUCUACCUAAAACUGGAGTT against Cbln4 0.337, GGAAGACCUUCUUAAACACTT against Prokr2 1.26, GGAGAUGCGAGUACAACUGTT against Ermn 0.479, CCAUAAAAACCAGAGAAAUTT against Plekhf2 -0.778, GGAAUUCCAAGUCAUUAUUTT against B230340J04Rik 0.664, CCUACCCAAACCUACUAAATT against Gpt2 -0.168, GGAAAAUGAUAGCAGACAUTT against Zfp810 -1.72, GCGUGAGCUUAAGAAGCAATT against Leng8 1.46, GCUCAUGUAUGUGAAUUUGTT against Ptx3 -1.25, CCUAUUGAUUGUAUAUCCATT against Emc2 -0.429, GGAAGAAAUGUCAUCACAATT against Heph 0.193, CCUUGCCUUUACUACCAGUTT against Olfr15 -0.187, CCACCUGUCGAGAUGUCGUTT against Ppp1r13b 1.1, GACCAAAGCACUGACUAUGTT against Lyz2 -0.184, GGCUAUGUAGAUCUUGUCATT against Cyb5r1 -1.09, GCCAUUGCUUUAUAAGGUUTT against Olfr901 -1.24, CACGCAGAUGAUUAAGUUGTT against Olfr1000 1.25, GGAAAUGCUUCUGAGCUAGTT against Desi2 1.71, GGUGAAAGACACUUGAAUUTT against Cdk2 0.625, GGUAUUUAUCUGAAUCUGATT against Dennd2c 0.668, GGGUUUUGGAUGGCGAAUATT against Lgals7 -0.0835, CCUGACAGUAGUUACUAUUTT against Olfr1154 -0.945, CAGCGAUCCAAGUACCUGGTT against Mbp 0.568, GGAGUUUGAACAUAUGAAGTT against Rcn1 -0.417, GGGAGCAAAUGUAAUUUAUTT against Tbpl1 0.842, GCCACACAGUGUGAUCCAATT against Nrip2 -1.33, GGACAGUUCUUACUUUACATT against Drd2 1.18, CCUACUUACUCCUGUAUAATT against Adam3 1.77, GGGACAGAAAGGAAAGACUTT against Ndufb4 0.0331, GGAAUAUGUCACCAACAAGTT against Akap8l -0.896, GGUUUUCUUAAAAUAGGAGTT against Tat -0.205, GCCAUUCUCCAACAAUCGATT against Evc -1.69, GGCGGAAAAAAAAGUAAUATT against Crebzf 0.926, CCCUCAAAACCUAUGCCUUTT against Ugt1a2 0.715, GGGUUAUGGAUUUGAAGUGTT against Tmem131l 1.3, GGUGACCACUUUUAUCUGATT against Olah 0.601, CCGUGGAGUAACAAGUAUGTT against Capzb -1.07, GGAUUGUCAGCCAAGAAACTT against Uba7 -0.085, GGAAAAAGCCAAUUAUGUCTT against Fbxl2 -0.954, GGAAAAUUGGACCAAUUUCTT against Ric3 -0.339, GGUUCUCUAACAGAACUUUTT against Zc3h6 0.768, GGAUUCCUGAUUUCUUCAUTT against Snip1 0.915, GGUGCCAAUCAUUGUUAUGTT against Kcnv1 1.73, GGAUCCCAGAUUGAAAACUTT against Rnf5 -0.92, GGAAGCUGAAGGUUUGCCATT against Wipi2 -0.529, GGAAACCCAAUAUCAAACUTT against Rnf138 0.252, CCCUUGUCUAAAAUAUACATT against Zfp941 -0.387, GGUAUGAGAUUACCUUCACTT against 1700037H04Rik -1.16, GGGUAGUUAUACAAACUAATT against Snapc5 1.53, GGAUCAUCAACCAUCUAAUTT against Srsf7 -1.11, GCUGAAAGUAUUCAUGUAATT against Sec13 -1.6, GCGGAAGUCGACCUUUGAUTT against Cd164 -0.238, CCUCAUAGCCAGUCUUUUUTT against Pafah2 -0.553, GGUGAAAUUGCUCAGAUAATT against Narf 0.387, GCGAUUCUGUUGUUAGCUUTT against Rln1 0.134, CGAGGGAUAAGAGUCUACGTT against Ubxn11 1.45, GCCAAGUCUGCUUCACGAGTT against Nyap1 1.82
